Compound activity from PubChem BioAssay.
In the library only some 21% were active in any assay of this set; here they are far more common.
ClpP mod = qHTS Assay for Activators of ClpP | hit rate 1.9% among 340,000 | Potency, µM (series often up to 57.5 µM), for the others: at the top dose activity change, negative = active | purified B. subtilis ClpP, FRET peptide cleavage, 20 min; active = well fitted falling curve with a large enough effect; inconclusive = small, poorly fitted or top-dose-only effect; inactive = no such curve, though single readings can be large or run the other way; also: potency is read from the fitted curve at half-maximal effect; the source files actives as falling curves though it sought activators and does not explain the sign; nearly all actives have a fitted effect of over 65% in size
Target sequence (P80244 whole entry, looked up): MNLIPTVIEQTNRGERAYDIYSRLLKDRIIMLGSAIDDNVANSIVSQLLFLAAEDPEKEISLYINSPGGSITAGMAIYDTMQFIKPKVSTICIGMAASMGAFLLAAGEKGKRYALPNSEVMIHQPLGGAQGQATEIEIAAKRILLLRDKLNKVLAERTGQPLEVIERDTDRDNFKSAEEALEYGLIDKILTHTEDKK
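Purified B. subtilis ClpP, 10 microg/mL final in Tris/HCl pH8 with KCl, BSA, glycerol and Tween-20, cleaved an Abz/nitrotyrosine-quenched decapeptide. Fluorescence (ex 320, em 430) was read at 0 and 20 min at room temperature. Delta was normalized to 5.8 microM ADEP and DMSO/no-enzyme controls.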
TDP1 cell CPT = qHTS for Inhibitors of human tyrosyl-DNA phosphodiesterase 1 (TDP1): qHTS in cells in presence of CPT; chicken DT40 Tdp1-/-;hTDP1 cells + 20 nM CPT, ATP luminescence, 48 h; Potency, µM (series often up to 46.2 µM), for the others: top-dose activity change, negative = growth inhibition, hits mostly inhibitors; hit rate 12% among 420,000; AID 686979, 2013; also: potency is read from the fitted curve at half-maximal effect; % is scaled to controls: 0 for no effect and ±100 for the full control effect; nearly all actives have a fitted effect of over 55% in size
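Cell growth measured by CellTiter-Glo luminescence after a minimum 48 h, 37 C compound exposure with 20 nM CPT in Tdp1-knockout DT40 cells stably expressing hTDP1, seeded 400/well; qHTS titration format.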
DRD3 agonist = qHTS of D3 Dopamine Receptor Agonist: qHTS | D(3) dopamine receptor (Homo sapiens), P35462 | D3R DiscoveRx beta-arrestin cells, luminescence, 90 min | max activation, % | hit rate 0.58% among 410,000; in the data active = max activation above about 30%; also: 0% is about no effect
Target sequence (P35462 whole entry, looked up): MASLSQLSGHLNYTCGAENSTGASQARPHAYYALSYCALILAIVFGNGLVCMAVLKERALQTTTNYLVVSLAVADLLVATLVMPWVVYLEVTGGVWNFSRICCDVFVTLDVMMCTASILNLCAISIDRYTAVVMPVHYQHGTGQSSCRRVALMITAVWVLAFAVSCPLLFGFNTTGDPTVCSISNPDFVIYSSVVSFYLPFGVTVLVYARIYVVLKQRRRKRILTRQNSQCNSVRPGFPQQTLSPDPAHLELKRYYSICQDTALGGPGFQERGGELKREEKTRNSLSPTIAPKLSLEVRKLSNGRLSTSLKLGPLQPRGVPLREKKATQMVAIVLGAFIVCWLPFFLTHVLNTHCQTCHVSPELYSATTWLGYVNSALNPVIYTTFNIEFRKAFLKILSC
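Cells at 1500/well, incubated overnight, then treated with pinned compounds (dopamine as control) for 90 min at 37 degrees C. DiscoveRx reagent added for 30 - 60 minutes at room temperature; luminescence read.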
IL-1B inflam inh = qHTS for Inhibitors of Inflammasome Signaling: IL-1-beta AlphaLISA Primary Screen | hit rate 4.7% among 360,000 | AID 743279, 2014 | activity change, % at 57.5 µM | THP-1 LPS/ATP IL-1B secretion, AlphaLISA, 16 h; hits give low values; in the data active = activity change below about -50%; inconclusive = mostly about -30% to -49%; also: % is scaled to controls: 0 for no effect and ±100 for the full control effect
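Secreted IL-1B measured by AlphaLISA bead assay after 16 h compound exposure of THP-1 cells; compounds (final up to 57.5 uM) added 1 h before LPS (250 ng/mL) and ATP (1.25 mM) stimulation; lower signal means less secretion.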
D3 antag = qHTS of D3 Dopamine Receptor Antagonist: qHTS; D(3) dopamine receptor (Homo sapiens), P35462; D3R cells, DiscoveRx beta-arrestin luminescence, antagonist mode; hits give low values; max response, negative = inhibition, %; hit rate 2.5% among 360,000; AID 652054, 2013; in the data active = max response below about -50%; inconclusive = no clear call, values can overlap the other calls; also: % is scaled to controls: 0 for no effect and ±100 for the full control effect
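Cells expressing the human receptor were seeded at 1500 cells/well, incubated overnight at 37 degrees C in 5% CO2, then exposed to library compounds with dopamine controls for 90 minutes at 37 degrees C before luminescent detection.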
TDP1 cell noCPT = qHTS for Inhibitors of human tyrosyl-DNA phosphodiesterase 1 (TDP1): qHTS in cells in absence of CPT. hit rate 15% among 420,000. Potency, µM (top dose mostly 46.2 µM), without a hit: top-dose activity change, negative = growth inhibition, usual class: inhibitors. DT40 Tdp1-/- hTDP1 cells, no CPT, ATP luminescence, 48 h; also: potency is read from the fitted curve at half-maximal effect; % is scaled to controls: 0 for no effect and ±100 for the full control effect; nearly all actives have a fitted effect of over 55% in size
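Stably hTDP1-transfected Tdp1-null chicken DT40 cells were treated with library compounds minus camptothecin and grown for at least 48 hr at 37 °C, after which cellular ATP was quantified by luminescence.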
Active calls of the source: *; u = inconclusive; x = no result given. Unless noted, calls follow the shape of the dose curve; as a rule, active = well fitted inhibition curve with a large enough effect; inconclusive = small, poorly fitted or top-dose-only effect; inactive = flat fitted curve, though single readings scatter.

SMILES	ClpP mod	TDP1 cell CPT	DRD3 agonist	IL-1B inflam inh	D3 antag	TDP1 cell noCPT
CCc1nc2ccc(C(=O)NCc3ccc(SC)cc3)cc2nc1CC	1%	u	-5	x	x	u
Cc1c(C(=O)N(C)C)sc(NC(=O)c2cc([N+](=O)[O-])cc([N+](=O)[O-])c2)c1C#N	4%	-6%	-3	4	-91*	-19%
O=C(COc1ccc(Cl)cc1Cl)c1ccc[nH]1	0%	-18%	3	-21	0	-14%
CCCCN(C)CCC(=O)Nc1ccc2c(c1)CCC2	x	u	-15	9	-57*	u
COc1ccc(NC(=O)N2CCN3CCCCC3C2)cc1OC (configuration not stated)	3%	1%	-20	x	x	-1%
Cc1ccsc1C(=O)Nc1nnc(-c2ccco2)o1	-1%	u	-4	9	-65*	-109%
CCOC(=O)C1=CCN(S(=O)(=O)c2ccc(F)cc2)C1c1cccc(F)c1 (configuration not stated)	-2%	-25%	0	1	31	u
CN1CCN(C(=O)C(=O)c2cn(CC(=O)N3CCCCCC3)c3ccccc23)CC1	-2%	-2%	-5	-8	-23	-14%
CC(CC(=O)Nc1ccc2c(c1)c(=O)n(C)n2Cc1ccc(Cl)cc1)C(F)(F)F (configuration not stated)	5%	u	-4	-17	0	9.2µM*
N#CC1C(=N)Cc2ccccc2-c2ccccc21 (configuration not stated)	x	u	-10	-17	-24	21µM*
O=C(CSC1=Nc2ccccc2N=C(c2ccc(F)cc2)C1)Nc1ccc(Cl)cc1	3%	21µM*	-4	x	x	26µM*
COc1ccc(C2=CC(=O)CC(c3ccc(F)cc3)C2)cn1 (configuration not stated)	1%	15µM*	4	-16	-20	u
CCOc1ccc(NC(=O)Nc2cccs2)cc1	-1%	10µM*	-3	-11	-11	18µM*
CC(C)C[C@H]1CN=C(Nc2ccccc2)N1CC1CCC(C)CC1 (some centres not stated)	1%	u	-20	-4	5	18µM*
CCc1ccc(NS(=O)(=O)c2ccc3[nH]c4c(c3c2)CCCCCC4)cc1	-15%	u	-1	x	x	u
CCNC(=S)Nc1cccc(S(=O)(=O)Nc2ccccc2OC)c1	x	u	-5	11	-11	23µM*
O=C(CSc1ccc(Cl)cc1)Nn1cnnc1	2%	18µM*	3	-5	-18	u
COc1cc(C(=O)NCC(=O)N/N=C(/C)c2ccc3c(c2)CCCC3)cc(OC)c1OC	x	-4%	0	-7	-7	u
COC(=O)CCCC(=O)N1CCCC(C(=O)c2ccccc2SC)C1 (configuration not stated)	-1%	-3%	0	7	-8	21%
O=C(N/N=C/c1ccc(N2CCOCC2)s1)c1ccc(O)cc1	-4%	-15%	-1	u	9	-25%
COc1ccc2c(c1)c1c(c(=O)n(-c3ccc(F)c(Cl)c3)c(=O)n1CC(=O)N1CCCC1)n2C	u	-1%	0	x	x	12%
COc1ccc(/C=N/NC(=O)c2nc(Cl)c(Cl)c(N)c2Cl)cc1COc1ccccc1F	206%	23µM*	20	41	0	u
COc1ccc(-c2noc(-c3ccc(NC4CCCC4)c([N+](=O)[O-])c3)n2)cc1	1%	-1%	-4	x	x	-14%
c1cncc(-c2nc(NCc3cccs3)c3ccccc3n2)c1	-1%	u	4	-7	10	u
N#C/C(=C/c1ccc(O)c([N+](=O)[O-])c1)C(=O)Nc1ccccc1	x	4.1µM*	-10	-2	-3	6.5µM*
SMILES	ClpP mod	TDP1 cell CPT	DRD3 agonist	IL-1B inflam inh	D3 antag	TDP1 cell noCPT
CC1Nc2nc(N(C)C)[nH]c(=O)c2NC1C (configuration not stated)	1%	26µM*	-7	31	10	u
CCOc1cc(/C=N/N=C/c2ccc(O)c(OCC)c2)ccc1O	2%	-21%	21	35	-2	-8%
COc1ccc(CNc2cc(NCCCO)c([N+](=O)[O-])c3nonc23)cc1	x	21µM*	-7	35	3	6.5µM*
CCCc1nc2oc3c(NCCN(C)C)ncnc3c2c2c1CCCC2	13%	18µM*	3	0	-54*	16µM*
C(=NN=C1c2ccccc2-c2ccccc21)c1c[nH]c2ccccc12	-1%	u	0	-103*	-17	u
CCOc1ccc(S(=O)(=O)NC(Cc2cnc[nH]2)C(=O)O)cc1 (configuration not stated)	x	1%	-1	4	3	2%
COc1cc2c(cc1NC(=O)COc1cc(C)ccc1C)oc1ccccc12	-3%	-14%	-5	x	x	-7%
Cc1nn(-c2ccccc2)c(C)c1C(=O)OC(C)C(=O)NC1CCCCC1C (configuration not stated)	1%	13µM*	1	23	11	21µM*
